# From PubChem BioAssay AID540276 (National Center for Advancing Translational Sciences (NCATS), 2011)
# Where “and” joins values, the source holds several entries; their conditions need not be identical. Equal entries are not always repeated. Hit rate of the full screen: of about 300,000 compounds, about 5,400 (1.8%) were called active. Not shown: some 28% with an inconclusive outcome. This is one part of a sample in which actives are shown more often than they occur. A number with no mark means an inactive call. Calls come from the whole dose curve; tested in HEK293 cells.
# Test: qHTS for inhibitors of binding or entry into cells for Marburg Virus
# Conditions: Marburg virus pseudotyped entry inhibition, cell reporter; series mostly up to 37.8 µM; activity change, negative = inhibition: at the top concentration
# % is set by controls: 0 for no effect and ±100 for the full control effect; potency is the fitted concentration of half-maximal effect.
Structure (SMILES),"activity change, negative = inhibition",Potency
CC[C@H]1CN2CCc3cc(OC)c(OC)cc3[C@@H]2C[C@@H]1C[C@H]1NCCc2cc(OC)c(OC)cc21,,224 nM (active) and 326 nM (active) and 103 nM (active)
Fc1ccc([C@H]2C3=C(Nc4ncnn42)c2ccccc2O[C@H]3c2ccncc2)cc1,-11%,
COc1ccc(N2CCN(S(=O)(=O)c3cc(Br)cnc3N)CC2)cc1,14.7% [at 46.1 µM],
COC(=O)N(C)C1=C(C(=O)N2CCOCC2)CCCC1,-9.8%,
COC1=CC(=O)OC(c2ccc(OC)cc2)C1 (configuration not stated),-1.66% [at 46.1 µM],
CC(=O)OC(C(=O)NC1CCCCC1)c1ccccc1 (configuration not stated),5.06% [at 46.1 µM],
NN=C(NN=Cc1ccccc1)c1ccccc1,3.82%,
Cc1ccc(NC(=O)CSc2nc(=O)n(CCN(C)C)c3c2CCCC3)c(C)c1,21.1%,
CN(Cc1ccc(F)cc1)C(=O)CN1C(=O)c2ccccc2S1(=O)=O,1.59%,
O=C(O)c1ccc2c(=O)n3c(nc2c1)/C(=C/c1ccc(OC(F)F)cc1OC(F)F)CC3,14.9% [at 46.1 µM],
O=C(COc1cccnc1[N+](=O)[O-])Nc1ccc(Cl)cc1F,17.4% [at 46.1 µM],
Cc1ccccc1N/N=C/c1ccc(N2CCOCC2)cc1,22.1%,
CC(=O)c1c(C)[nH]c(C(=O)OCC(=O)Nc2cc(S(=O)(=O)N3CCCCC3)ccc2C)c1C,,9.2 µM (active)
CCCCC(=O)Nc1ccccc1N1CCN(c2ccc(F)cc2)CC1,,11.2 µM (active)
Cc1cc(N/C=C\C(=O)c2cccc3ccccc23)no1,2.44%,
CCN(CC)CCNc1ccc(Cl)cc1[N+](=O)[O-],2.68%,
N#Cc1cccc(NC(=O)COC(=O)c2ccccc2C(=O)c2ccc(Cl)c([N+](=O)[O-])c2)c1,,23.1 µM (active)
CCN(CCCNC(=O)c1cc2c(=O)n(CC)c3ccccc3c2s1)Cc1ccccc1,,4.47 µM (active)
COc1cccc(-n2c(N)cc(=O)nc2SCC(=O)Nc2cc(C)on2)c1,20.4%,
Cn1c(=O)c2c(nc(NCCc3ccccc3)n2Cc2ccccc2)n(C)c1=O,,7.3 µM (active)
Cc1cccc(NS(=O)(=O)c2ccc([N+](=O)[O-])cc2)n1,4.08%,
COc1ccc(-n2cc(CNC3CCOCC3)c(-c3cccc(F)c3)n2)cc1,,11.2 µM (active)
CCc1c(C)sc(NC(=O)/C=C/c2ccc3c(c2)OCO3)c1C(=O)OC,-15.3%,
COc1ccc(N2CC(C(=O)N[C@@H](C)C(=O)N3CCCCC3)CC2=O)cc1 (some centres not stated),7.02% [at 46.1 µM],
CC1(c2ccccc2)NC(=O)N(CC(=O)Nc2cc(Cl)ccc2N2CCOCC2)C1=O (configuration not stated),2.18%,
O=C(N/N=C/c1ccc(O)c2ccccc12)c1cccnc1,16.1% [at 46.1 µM],

Structure (SMILES),"activity change, negative = inhibition",Potency
Cc1ccc(C)c(NC(=O)c2cc(-c3cc(C)cc(C)c3O)n[nH]2)c1,-20.2% [at 46.1 µM],
O=C1C=C(NS(=O)(=O)c2ccccc2)C(=O)c2ccccc21,-2.09% [at 46.1 µM],
Cc1ccc(C(=O)O)c(NC=O)c1OCc1ccccc1,-16.2% [at 46.1 µM],
CCOc1ccc(CN2CCN(Cc3ccon3)CC2CCO)cc1 (configuration not stated),-4.65% [at 46.1 µM],
Cn1c(=O)[nH]c2c(c(C(=O)O)nn2C)c1=O,-0.0312% [at 46.1 µM],
COc1ccc(OCC(=O)NCCS(=O)(=O)N2CCN(c3ccc(F)cc3)CC2)cc1,-0.979% [at 46.1 µM],
O=C(NNS(=O)(=O)c1ccc(F)cc1)c1ccc([N+](=O)[O-])cc1Cl,-3.35% [at 46.1 µM],
Cc1cc(S(=O)(=O)N2CCOCC2)ccc1OCC(=O)N1CCOCC1,1.56% [at 46.1 µM],
O=C(COC(=O)c1cccc(Cl)c1)NC(=O)NCc1ccccc1,4.11%,
O=C(NNc1ccccc1Cl)C(O)(c1cccc(C(F)(F)F)c1)c1cccc(C(F)(F)F)c1,,18.4 µM (active)
Cc1ccc(C)c(NS(=O)(=O)c2ccc(OCC(=O)NCc3cccnc3)cc2)c1,-33.3%,
CN(C)C(=O)CCc1ccc2c3c([nH]c2c1)[C@]1(CCC2CCCC2)[C@@H](C(=O)N2CCOCC2)C[C@H](CC(=O)NCc2ccco2)C(=O)N1CC3,2.09%,
COC(=O)NC1(C(F)(F)F)NC(=O)N(C2CCCCC2)C1=O (configuration not stated),0.437%,
Cc1ccc2nc(C)cc(N/N=C/c3ccc(F)cc3)c2c1,9.21% [at 46.1 µM],
CCOC(=O)c1cc(S(=O)(=O)NCCc2ccc(OC)c(OC)c2)cn1C,-2.37% [at 46.1 µM],
CCN(CC(=O)Nc1cc(Cl)ccc1C)C(=O)CSCc1ccccc1,-23.3%,
Cc1cc(S(=O)(=O)NCC(C)C)ccc1OCC(=O)NC1CC1,9.84%,
O=C(CCc1nnc2ccc(NCc3ccccc3Cl)nn12)NCC1CCN(C2CCCC2)C1 (configuration not stated),-0.332% [at 46.1 µM],
Cc1cccc(N(Cc2ccccc2)C(=O)c2cc(S(=O)(=O)N3CCOCC3)ccc2F)c1,-20.3% [at 46.1 µM],
COc1ccc(CNC(=O)c2cc3c(s2)-c2ccccc2OC3)cc1,,10 µM (active)
CCNC(=O)N1c2ccccc2Sc2ccccc21,7.38%,
CCc1ccc(N(C(=O)c2csnn2)C(C(=O)NC2CCCCC2)c2ccncc2)cc1 (configuration not stated),6.59% [at 46.1 µM],
O=C(Nc1cccc(Cl)c1N1CCOCC1)c1cccnc1,-10.6% [at 46.1 µM],
CC1CCCN(CCOCCOc2ccccc2-c2ccccc2)C1 (configuration not stated),,11.2 µM (active)
O=C(COc1ccc(S(=O)(=O)N2CCOCC2)cc1Cl)N1CCOCC1,5.41% [at 46.1 µM],
O=C1OC(Cc2ccccc2)C(c2ccccc2)C1=O (configuration not stated),3.11%,
